Experimental data from PubChem BioAssay (NCI).
Compounds without any hit were thinned out: in the full panel of roughly 83,000, 20% have a hit.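 Values shown are percent growth following 48 h exposure of cells in 96-well plates to a single concentration of compound; below 10 was considered active.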 Calls of active or inactive are those of the source.

What was measured:
Experiment in all cases: NCI-60 one-dose screen, 48 h (100 = growth as untreated, 0 = no growth, -100 = all killed)
[1] = system: NCI-H23 lung; conditions: 10 µM unless noted
[2] = system: NCI-H322M lung; conditions: 10 µM unless noted
[3] = system: HOP-62 NSCLC; conditions: 10 µM unless noted
[4] = system: NCI-H460 lung; conditions: 10 µM unless noted
[5] = system: HOP-92 NSCLC; conditions: 10 µM
[6] = system: NCI-H522 lung; conditions: 10 µM unless noted
[7] = system: A549/ATCC NSCLC; conditions: 10 µM unless noted
[8] = system: 786-0 renal; conditions: 10 µM unless noted
[9] = system: COLO 205 colon; conditions: 10 µM unless noted
[10] = system: DU-145 prostate; conditions: 10 µM unless noted
[11] = system: K-562 leukemia; conditions: 10 µM unless noted
[12] = system: MALME-3M melanoma; conditions: 10 µM unless noted
[13] = system: MDA-MB-231 breast; conditions: 10 µM unless noted
[14] = system: SF-268 CNS; conditions: 10 µM unless noted
[15] = system: SF-295 CNS; conditions: 10 µM unless noted
[16] = system: SF-539 CNS; conditions: 10 µM unless noted
[17] = system: UACC-257 melanoma; conditions: 10 µM unless noted
[18] = system: RXF 393 renal; conditions: 10 µM unless noted
[19] = system: M14 melanoma; conditions: 10 µM unless noted
[20] = system: NCI-H226 lung; conditions: 10 µM unless noted

Measured: growth

O=C(NNc1nc2cc(F)ccc2n2c(CN3CCCC3)ccc12)c1cnccn1
inactive: [1] 26.3% | [2] 27.1% | [3] 17.6% | [5] 18.2% | [7] 13.6% | [8] 12.7% | [10] 17.2% | [11] 11.1% | [12] 37.4% | [13] 31.4% | [14] 22.1%
active: [4] 2.93% | [6] -3.33% | [9] 7.69% | [15] 6.2% | [16] 1.5% | [17] 0.872%

NC(N)=Nc1ccc(Oc2cccc(Nc3ccc(Cl)c(C(F)(F)F)c3)c2)cn1
inactive: [14] 17.7% | [16] 15.9%
active: [1] -65.6% | [2] -25.9% | [3] -51.2% | [4] -76.2% | [6] -59.5% | [7] -24.1% | [8] -46.3% | [9] -75.9% | [10] -93.4% | [11] -43.5% | [13] -58.1% | [18] -3.9% | [15] -84.7% | [17] -26.1% | [19] -62.4%

COc1c(N2CC3CCCNC3C2)c(F)cc2c(=O)c(C(=O)N/N=C/c3ccc(N(C)C)cc3)cn(C3CC3)c12 (stereo not given)
active: [11] -10% | [16] -8.68%
inactive: [1] 69.1% | [2] 93.6% | [3] 91.9% | [4] 78.3% | [5] 69.5% | [6] 73% | [7] 88.7% | [8] 37.7% | [9] 104% | [10] 73.6% | [12] 92.9% | [13] 69.1% | [14] 85.5% | [15] 95% | [17] 106%

COc1ccc(C2CC(c3ccc(Nc4nc(NCCO)nc(N5CCOCC5)n4)cc3)=Nc3c(N)nc(N)nc3N2)cc1 (stereo not given)
inactive: [1] 99.1% | [2] 95% | [3] 108% | [4] 110% | [6] 95.6% | [7] 104% | [8] 97.3% | [9] 109% | [10] 103% | [11] 99.1% | [13] 90.6% | [18] 114% | [14] 90.2% | [15] 106% | [16] 92.2% | [17] 109% | [19] 107%

COc1cc(/C=C2\C(=O)Nc3ccccc32)ccc1OCc1ccc(F)cc1
inactive: [1] 99% | [2] 103% | [3] 100% | [4] 86.4% | [6] 91.9% | [7] 108% | [8] 107% | [9] 111% | [10] 106% | [11] 104% | [12] 99.8% | [13] 100% | [14] 105% | [15] 102% | [16] 102% | [17] 118%

NC(=O)c1cccc(C#CCNC[C@H]2C[C@@H](n3ccc4c(Cl)ncnc43)[C@H](O)[C@@H]2O)c1
inactive: [1] 99% | [20] 99.1% | [3] 106% | [4] 113% | [6] 97.3% | [7] 101% | [8] 101% | [9] 116% | [10] 108% | [11] 111% | [13] 101% | [18] 107% | [14] 102% | [15] 105% | [16] 98.9% | [17] 98.2% | [19] 104%

O=C(Nc1ccc(Br)cc1)Nc1nc2ccc([N+](=O)[O-])cc2s1
inactive: [8] 11.2% | [10] 18.8% | [14] 12.2%
active: [1] -21.9% | [20] -3.17% | [3] 0.86% | [6] 3.86% | [7] 5.83% | [9] -37% | [11] 2.8% | [12] -14.1% | [13] -5.42% | [18] -27.8% | [15] -40.1% | [16] 0.554% | [17] -16.8% | [19] 2.06%

CC(=O)Nc1cccc(Nc2nc(N[C@@H](C)c3ccccc3)c3ccccc3n2)c1
inactive: [1] 20.6% | [2] 53.7% | [3] 33.9% | [5] 13.1% | [7] 19.9% | [10] 11.4% | [12] 47% | [14] 27.3% | [17] 55.3%
active: [4] 2.67% | [8] 3.67% | [9] -12.3% | [11] -19% | [13] -22.1% | [18] -48.3% | [15] 8.33% | [16] -44% | [19] -10.7%

Cc1nc(-c2ccccc2O)ccc1C(=O)N=Nc1c(O)[nH]c2ccc(Br)cc12
inactive: [1] 96.2% | [2] 99.5% | [3] 84.3% | [4] 99.8% | [5] 62.1% | [6] 97% | [7] 103% | [8] 102% | [9] 105% | [10] 113% | [11] 113% | [12] 85.4% | [13] 87.6% | [14] 96.7% | [15] 104% | [16] 95.7% | [17] 104%

NC(N)=Nc1ccc(Oc2cccc(Nc3ccc(Cl)c(C(F)(F)F)c3)c2)cc1
inactive: [1] 47.4% | [20] 53.3% | [3] 13.4% | [6] 49% | [7] 57.4% | [8] 53% | [10] 47.8% | [18] 50% | [14] 32.8% | [16] 80.9% | [17] 27.6% | [19] 41.1%
active: [4] 2.61% | [11] 5.61% | [13] 6.88% | [15] 4.34%

Cn1ccnc1C(=O)/C=C/c1ccc(CNC(=O)c2ccc(S(F)(F)(F)(F)F)cc2)cc1
inactive: [20] 27% | [3] 17.5% | [5] 74.3% | [6] 29.5% | [7] 16% | [8] 13.1% | [9] 41.8% | [10] 13.8% | [11] 18.9% | [12] 89.9% | [15] 26.8% | [17] 89.9%
active: [1] 3.4% | [13] 5.17% | [14] 6.38% | [16] -36%

COc1ccccc1-n1cc(C#N)c(N)c1C(=O)c1ccc(Br)cc1
inactive: [1] 87.8% | [2] 96.7% | [3] 63.5% | [4] 79.7% | [6] 48.7% | [8] 91.9% | [9] 76.5% | [10] 97.3% | [11] 20.1% | [13] 79.8% | [18] 85.8% | [14] 89% | [15] 45.5% | [16] 82.7% | [17] 72.5% | [19] 42.3%

O=S(=O)(NCCNc1nccc(-n2cnc3ccccc32)n1)c1ccc(Br)cc1
inactive: [1] 97.3% | [2] 107% | [3] 87.2% | [4] 101% | [5] 74.2% | [6] 87.2% | [7] 100% | [8] 103% | [9] 107% | [10] 99.9% | [11] 88.4% | [12] 103% | [13] 88.2% | [18] 101% | [14] 91.2% | [15] 96.5% | [16] 96.2% | [17] 109%

COc1cc(OC)c(S(N)(=O)=O)cc1C(=O)/C=C/c1ccc(Cl)cc1
active: [1] 6.85% | [20] -26% | [3] 9.71% | [4] -11.2% | [6] -6.47% | [9] -30% | [10] 5.02% | [11] 7.15% | [18] -40.4% | [14] 6.79% | [15] 1.14% | [16] 0.148%
inactive: [8] 13.8% | [12] 61.4% | [13] 11.5% | [17] 73.6% | [19] 19.9%

CNC(=O)c1cc(Oc2ccc3nc(NC(=O)c4cc(N5CCOCC5)cc(C(F)(F)F)c4)sc3c2)ccn1
inactive: [1] 88.2% | [2] 89.4% | [3] 89.3% | [4] 67.5% | [6] 81.6% | [7] 68.5% | [8] 80.3% | [9] 94% | [10] 86.1% | [11] 67.2% | [12] 87.1% | [13] 76.2% | [14] 86% | [15] 44.6% | [16] 91.5% | [17] 82.4% | [19] 77.5%
active: [18] -9.02%

COc1cc(C2N=C(NNc3ccccc3)NC(C)=C2C(C)=O)ccc1O (stereo not given)
inactive: [1] 96.7% | [2] 88.1% | [3] 82% | [4] 106% | [5] 90.4% | [6] 78.5% | [7] 95.5% | [8] 102% | [9] 113% | [10] 108% | [11] 66.8% | [12] 106% | [13] 76.8% | [14] 86.3% | [15] 101% | [16] 98.7% | [17] 110%

CC(Nc1c(C#N)cnc2ccc(-c3cnc(N)nc3)cc12)c1ccccc1 (stereo not given)
active: [6] 7.27% | [12] 0.078% | [15] -17% | [16] 2.6%
inactive: [1] 13.1% | [20] 18.4% | [3] 10.6% | [4] 13.1% | [7] 11.6% | [8] 12.2% | [9] 24% | [10] 17.3% | [11] 22.5% | [13] 19.1% | [14] 13.4% | [17] 34.1%

CCC(NC(c1cc2cccc3ccc4cccc1c4c32)c1nnnn1C(C)(C)C)C1CCCCC1 (stereo not given)
inactive: [1] 46.6% | [2] 79.3% | [3] 69.7% | [4] 31.2% | [6] 60.1% | [7] 69.7% | [8] 67.3% | [9] 78.6% | [10] 69.7% | [11] 35.2% | [12] 83.5% | [13] 55.9% | [18] 69.8% | [14] 74.6% | [15] 63.5% | [16] 63.2% | [17] 38.6% | [19] 80.5%
